MCF10A rerep – inducers of DNA re-replication in MCF 10A breast cells; MCF 10A DNA re-replication, Hoechst nuclear intensity, 48 h; 2.9% of 350,000 active; AID 624296; Potency, µM (titrated, usually from 46.1 µM), for the others: top-dose activity, positive = re-replication, most hits filed as activators; note: potency is the fitted concentration of half-maximal effect; % of control where 0% means no effect; nearly all actives have a fitted effect of over 50% in size
Giardia killer – kills Giardia lamblia | AID 540267 | activity change, % at 7.66 µM, hits read low | Giardia lamblia trophozoite viability | 0.15% of 340,000 active; in the data active = activity change below about -80%; inconclusive = between about -30% and that limit;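 note: parasites exposed to compound for two days anaerobically before the ATP read; % is set by controls: 0 for no effect and ±100 for the full control effect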
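Trophozoites 100 cells/well + cpd; 48 hrs, 37 deg C, anaerobic. ATPLite 1-Step added, 15-30 min RT, luminescence read (ATP-based viability).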
KB-3-1 cytotox – kills parental KB-3-1 adenocarcinoma cells; Potency, µM (series often up to 46.1 µM), hits mostly cytotoxic; AID 1347075; KB-3-1 viability, CellTiter-Glo ATP luminescence, 72 h; 1.4% of 400,000 active; note: potency is the fitted concentration of half-maximal effect; % is set by controls: 0 for no effect and ±100 for the full control effect; nearly all actives have a fitted effect of over 60% in size
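KB-3-1 cells, DMEM (no phenol red) + 10% FBS; compound by pin transfer, 72 h, 37 °C. Readout: CellTiter-Glo luminescence after 10 min. Data normalized, curve-fitted.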
SW480 rereplic – DNA re-replication induction in SW480 cells; SW480 DNA re-replication, Hoechst DNA content imaging, 48 h; Potency, µM (series often up to 46.1 µM), inactives show at the highest dose re-replication activation, hits mostly activators; 1.8% of 340,000 active; AID 624297; note: potency is the fitted concentration of half-maximal effect; % of control where 0% means no effect; nearly all actives have a fitted effect of over 55% in size
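First, 250 cells per well were seeded. Next, compound or vehicle (23 nL) was pinned in, plates sat 48 hr at 37 C. Finally Hoechst was added for 40 min before fluorescence scanning.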
S-ASM inh – inhibitors of human secretory acid sphingomyelinase | P17405 | Potency, µM (series often up to 57.5 µM), for the others: at the top dose activity change, negative = inhibition, most hits filed as inhibitors | placental ASM, HMU-PC fluorogenic substrate, 60 min | 0.006% of 340,000 active | AID 504937; note: potency is the fitted concentration of half-maximal effect
Target sequence (P17405 47-631 limits assumed): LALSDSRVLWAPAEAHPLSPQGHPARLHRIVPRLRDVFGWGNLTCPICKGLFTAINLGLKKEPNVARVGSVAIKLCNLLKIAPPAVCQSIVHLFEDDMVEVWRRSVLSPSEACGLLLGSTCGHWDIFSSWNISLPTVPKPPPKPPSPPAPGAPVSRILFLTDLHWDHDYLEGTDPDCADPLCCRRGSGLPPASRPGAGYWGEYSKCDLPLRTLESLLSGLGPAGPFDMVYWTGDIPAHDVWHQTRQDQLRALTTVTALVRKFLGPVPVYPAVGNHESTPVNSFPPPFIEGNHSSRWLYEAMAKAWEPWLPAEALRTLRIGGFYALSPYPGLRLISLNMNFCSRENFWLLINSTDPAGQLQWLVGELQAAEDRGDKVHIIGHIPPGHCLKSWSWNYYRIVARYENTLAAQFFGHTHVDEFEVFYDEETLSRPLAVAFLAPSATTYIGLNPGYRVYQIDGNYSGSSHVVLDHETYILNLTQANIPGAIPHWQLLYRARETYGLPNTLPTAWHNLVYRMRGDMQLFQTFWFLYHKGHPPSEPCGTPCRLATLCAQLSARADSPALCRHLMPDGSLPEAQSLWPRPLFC
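Human placenta-derived ASM preincubated with compound 10 min at room temperature, then reacted with 9 uM (final) fluorogenic HMU-PC substrate for 60 min at 37 C. Stop solution raises pH to 10; fluorescence read at Ex 386/Em 447 nm.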
KB-V1 MDR tox – kills drug-selected multidrug resistant KB-V1 cells; KB-V1 MDR cells viability, CellTiter-Glo, 72 h; AID 1347076; 3.4% of 400,000 active; Potency, µM (highest dose often 46.1 µM), most hits filed as cytotoxic; note: potency is the fitted concentration of half-maximal effect; % is set by controls: 0 for no effect and ±100 for the full control effect; nearly all actives have a fitted effect of over 60% in size
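In this primary screen, KB-V1 cells overexpressing P-gp are incubated with library compounds (lowest to highest concentration) for 72 h at 37 degrees C before a luminescent ATP viability read.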
* hit, by the source's call; i = inactive; ? = inconclusive; / = no result given; [ ] = dose if it differs, or a comment. Hits are enriched below; roughly 6.9% of the tested compounds scored in any of these assays. Unless noted, calls come from the whole dose curve; as a rule, active = well fitted curve in the direction sought with a large enough effect; inconclusive = small, poorly fitted or top-dose-only effect, or another doubt; inactive = no such curve, though single readings can be large; an effect the other way counts as inactive or inconclusive.

SMILES	MCF10A rerep	Giardia killer	KB-3-1 cytotox	SW480 rereplic	S-ASM inh	KB-V1 MDR tox
COc1ccc(OC)c(Nc2nc3ccccc3nc2-n2nc(C)cc2C)c1	/	/	i	/	/	i
O=C(Nc1ccc(OC(F)(F)F)cc1)C(NS(=O)(=O)c1cccc2nsnc12)c1ccccc1 (centres undefined)	/	/	i	/	/	?
Cc1[nH]n2c(=O)cc(C(C)(C)C)nc2c1-c1ccccc1	?	0.4	7.31µM*	?	-0.3%	?
Cc1cccc(Cl)c1OCCCCn1ccnc1	9.7%	18.1	i	4.6%	6.4%	20.6µM*
CCOc1ccc(-c2noc(CCCC(=O)NC3CCCC3)n2)cc1OC	-0.4%	-2.6	i	-8.9%	4.4%	8.2µM*
C=CC[C@@H](Cc1ccc(F)cc1)C(=O)OC[C@@H]1CCCN1C(=O)[C@H](CC=C)CC(=O)N(CCO)Cc1ccccc1	0.7%	5.7	?	0.8%	0.3%	20.6µM*
O=C1N/C(=N\N=C\c2cccs2)SC1Cc1cccc(Cl)c1Cl (centres undefined)	1.46µM*	8.8	5.17µM*	7.31µM*	-2.6%	?
COc1ccc(C)cc1NC(=O)c1nnn(Cc2cccc(Br)c2)c1N	/	/	?	/	/	i
CCOC(=O)C1CCN(C(c2cccc(F)c2)c2c(O)cc(C)n(CCOC)c2=O)CC1 (centres undefined)	/	/	i	/	/	i
O=C1C(=O)N(CNc2ccccn2)c2ccccc21	7.31µM*	-5.8	?	11.6µM*	-3.3%	i
C(=C\c1ccccc1)/CN1CCN(C(CCc2ccccc2)c2nnnn2C2CCCCC2)CC1 (centres undefined)	/	/	i	/	/	?
C=CC[N+]1([C@H]2C[C@H]3[C@@H]4CC[C@H]5C[C@H](O)[C@@H](N6CCOCC6)C[C@]5(C)[C@H]4CC[C@]3(C)[C@H]2OC(C)=O)CCCC1	3.4%	/	/	1.3%	/	/
Cc1cc(C)c2c(C)ccnc2c1	/	/	i	/	/	i
Cc1ccc(Sc2c(C(=O)NCc3ccccc3C)[nH]c3ccccc23)cc1	/	/	i	/	/	?
COc1ccc(C(=O)Nc2cccc([N+](=O)[O-])c2)cc1Br	5.4%	-1.3	i	-8.1%	0.0%	i
COC(=O)c1[nH]c2ccc(F)cc2c1NS(=O)(=O)c1ccc(OC)cc1	7.31µM*	-5.6	2.59µM*	4.61µM*	0.2%	7.31µM*
COC(=O)C1CSC(C)(C)C(=O)N1 (centres undefined)	0.92µM*	-11.5	i	-41.3%	4.0%	i
CCCCCc1c(-c2cccc(OC)c2)ncn1CCc1ccccc1OC	/	/	?	/	/	16.4µM*
CC(=O)Nc1cnc(-c2ccccc2O)cn1	/	/	i	/	/	i
Cc1ccn2c(Nc3ccc4c(c3)OCO4)c(-c3ccc(C)o3)nc2c1	/	/	i	/	/	i
O=C1c2ccccc2S(=O)(=O)c2cc(N3CCC4(CC3)OCCO4)ccc21	?	-25.9	i	0.9%	13.0%	7.31µM*
CCC(=O)N1c2ccccc2CC1C(=O)NCCCN1CCN(c2cc(C)ccc2C)CC1 (centres undefined)	/	/	i	/	/	i
Cc1cccc(/C=N/NC(=O)c2ccc(NC(=O)c3ccc(F)cc3)cc2)n1	20.6µM*	-18.5	i	-29.6%	-2.9%[11.5 µM]	i
COc1ccc(NS(=O)(=O)c2cccc(C(=O)NCC(c3ccccc3)N(C)C)c2)cc1 (centres undefined)	-2.3%	-4.2	i	-6.2%	/	i
O=C(Cn1c(=O)n(-c2ccc(Cl)cc2)c(=O)c2sc3ccccc3c21)NC1CCCC1	/	/	i	/	/	i
c1ccc(CNc2nc3ccccc3[nH]2)cc1	?	0.3	i	?	1.0%	i
COc1ccc(C2c3ccc4ccccc4c3Oc3ncn(CCN4CCOCC4)c(=N)c32)cc1 (centres undefined)	1.6%	-5.7	?	23.1µM*	-14.7%	?
CC1(C)C2CCC1(C)C(OC(=O)CNc1ccccc1)C2 (centres undefined)	14.2%	-11.9	i	-4.5%	-4.4%	i
CCCCC(=O)OC1CCC2C3CCc4cc(O)ccc4C3CC[C@]12C (some centres undefined)	18.8µM*	/	/	2.6%	/	/

Source: PubChem BioAssay
